Cytotoxicity data for 97 molecules are collected here from PubChem BioAssay AID430 (Sanford-Burnham Center for Chemical Genomics, 2006).

Among all 63,000 compounds or so, about 1,100 (1.7%) were called active. The full list was thinned out, with actives kept by preference. Entries with a potency or affinity are not part of this list. Unmarked numbers belong to inactive results. No stated cut-off is given here; in the data, active means cytotoxicity above about 50%; inactive means the rest.

A short description of the test: cytotoxicity in HPDE-C7 cells, cell-based, fluorescence, HTS (AID 430).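 Further: cells exposed to compound for 48 hours before viability readout; 0% = vehicle and 100% = reference cytotoxic drug.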 To be noted: HPDE-C7 pancreatic duct cells viability, at 10 µM, hits give high values.
Regarding `Cc1cc(N2C(=O)C(=O)/C(=C(/O)c3ccc(F)cc3)C2c2ccc(F)cc2)no1` (configuration not stated), the cytotoxicity was 23.3%. In the case of `Cc1cc(C(=O)COC(=O)C2=COCCO2)c(C)n1-c1ccc2c(c1)OCO2`, the cytotoxicity is -7.4%. On to `CN(c1ccc(C(=O)NCc2ccccc2)cc1)S(C)(=O)=O`, for which the cytotoxicity is -26.5%. Turning to `CC(Oc1ccc(Cl)cc1Cl)C(=O)NCCCn1ccnc1` (configuration not stated), the cytotoxicity was -1.6%. In the case of `Cc1c(-c2nc(N)nc(Nc3ccccc3)n2)oc2ccccc12`, the cytotoxicity was 52.8% (active). With `CCSc1nnc(NC(=O)CSc2nnc(Cc3cccn3C)n2-c2ccc(F)cc2)s1`, the cytotoxicity was 65.6% (active). `c1ccc(-n2ncc3c(NCc4ccco4)ncnc32)cc1`: the cytotoxicity is 1.4%. For `CC(C)Cn1c(CN(Cc2ccccc2)Cc2ccccc2)nc2c1c(=O)n(C)c(=O)n2C`, the cytotoxicity was 51.7% (active).

Take `Cn1c(N2CCCC2)nc2c1c(=O)n(Cc1ccc(Cl)cc1)c(=O)n2C`: the cytotoxicity is 1.7%. Regarding `CC(C)Sc1nc2c(cnn2-c2ccccc2)c(=O)[nH]1`, the cytotoxicity is -15.9%. Then `Cc1cc(=O)[nH]c(SCCOc2cccc(C(F)(F)F)c2)n1`, with -4.8%. With `COc1cccc(C2=NOC(C(=O)NCc3ccccn3)C2)c1` (configuration not stated), the cytotoxicity was -11.7%. In the case of `CNc1cc(C)nc(-n2nc(C)cc2C)n1`, the cytotoxicity is -0.2%. Then `N#CC1=C(N)Oc2c(ccc3cccnc23)C1c1cccnc1` (configuration not stated), with 62.4% (active). Turning to `O=C(NCC(=O)N(c1ccc(F)cc1)C(C(=O)NCC1CCCO1)c1ccccc1)c1ccco1` (configuration not stated), the cytotoxicity is -7.1%. Then `CC1(N2CCCCC2)CC2(O)C(=[N+]1[O-])CCC/C2=N\O` (configuration not stated), with -1.5%; and `CCCn1c(CNc2ccc(Br)cc2)nc2ccccc21`, with 50.8% (active); and `CC(=O)C1=C(O)C(=O)N(Cc2cccnc2)C1c1ccc(Cl)cc1Cl` (configuration not stated), with -17.4%. Turning to `Cc1nn2c(N3CCN(C(=O)c4ccco4)CC3)cc(C(C)(C)C)nc2c1-c1ccccc1`, the cytotoxicity was 75.8% (active). `CCOC(=O)CSC1=NC(=O)CS1`: the cytotoxicity was -7%.

In the case of `COc1ccccc1C(=O)N1CCN(C(=O)COc2cccc(C)c2)CC1`, the cytotoxicity is -7.6%. In the case of `Cc1ccc2c(c1)-c1ccccc1S(=O)(=O)N2` it was 10.1%; in that of `C/C=C/c1ccc(OC)c(OC(C)=O)c1`, -5.1%; in that of `COc1ccc(C2=NOC(C(=O)NCc3ccc(F)cc3)C2)cc1` (configuration not stated), 63.5% (active).

Regarding `Cc1ccc(F)cc1NC(=O)c1cccc(N(C)C)c1`, the cytotoxicity was -10.6%. On to `COc1ccc(-c2cn3cccnc3n2)cc1NC(=O)C1CCCC1`, for which the cytotoxicity is -13.7%. In the case of `Cc1ccc2[nH]c3c(c2c1)CN(C(=O)CN1CCN(c2ccccc2F)CC1)CC3` it was 14.7%.

As to `COc1ccccc1S(=O)(=O)Cc1ccc(C(=O)NC(C)c2ccc3c(c2)OCCO3)o1` (configuration not stated), the cytotoxicity is -4.2%. In the case of `CC1=C(C(=O)NC(C)c2ccc3c(c2)OCCO3)C2(CCC(C)CC2)OC1=O` (configuration not stated), the cytotoxicity is 10.7%. Then `CN(C)c1ccc(C(=O)Nc2nnc(-c3ccc(Cl)cc3)o2)cc1`, with 31.7%; and `Cc1nc(N2CCN(c3ccccc3)CC2)[nH]c(=O)c1Cc1cccc2ccccc12`, with 7.5%.

As for `Cc1nnc(Sc2nc(Sc3nnc(C)s3)nc(N3CCN(C)CC3)n2)s1`, the cytotoxicity was 81.3% (active). Turning to `Cc1cc(OCCCCCNCCO)ccc1Cl`, the cytotoxicity was 18.7%. As to `Cc1cc2cc(CN(Cc3ccco3)C(=O)C3CCCCC3)c(=O)[nH]c2cc1C`, the cytotoxicity was -2%. In the case of `Cc1ccc(Cl)cc1NC(=O)Cn1cccc1` it was -2.6%; in that of `CCOc1ccccc1NC(=O)CSc1nnc(CNC(=O)c2ccco2)o1`, 6.4%; in that of `Cc1cccnc1NCC(O)COc1ccccc1` (configuration not stated), -2.3%. Take `CCOC(=O)CC(=O)CSc1nc2c(cc1C#N)CCCCC2`: the cytotoxicity was -5.9%. With `O=C(Nc1ccc(Cc2ccncc2)cc1)C1CC1`, the cytotoxicity is -38.5%. Then `O=c1c2cccc3c2c(nn1CN1CCOCC1)-c1ccccc1-3`, with 53% (active); and `CCN1CCN(C(=O)c2ccc3c(c2)N(Cc2ccc(F)cc2)C(=O)c2ccccc2S3=O)CC1` (configuration not stated), with -1.9%; and `CN1CCN(Cc2cc(COCc3ccccc3)c3cccnc3c2O)CC1`, with -9.2%. Then `Brc1ccc(C2=Nn3c(nnc3-c3n[nH]c4c3CCC4)SC2)cc1`, with 61.4% (active); and `CC(C)CCNc1ncnc2c1nnn2Cc1ccccc1Cl`, with -10.8%; and `COc1cccc(-c2nc(NC(C)C)c3ccccc3n2)c1O`, with 23.8%.

Turning to `O=C(c1ccc(COc2ccc(Cl)cc2)o1)N1CCN(Cc2ccc3c(c2)OCO3)CC1`, the cytotoxicity is 69.1% (active). In the case of `Cc1nnc(SC(=O)N2c3ccccc3Sc3ccccc32)s1` it was -38%; in that of `COc1cc(-c2nnc(-c3cccs3)o2)cc(OC)c1OC`, -21.3%; in that of `CCCCNC(=O)CS(=O)Cc1nc(-c2cccc(C)c2)oc1C` (configuration not stated), 0.4%. `CCn1c(Cc2ccccc2)nnc1SCC(=O)Nc1nc2ccccc2s1`: the cytotoxicity is -5%.

As for `CCOc1cccc(C(=O)Nc2cc(-c3nn4c(C)nnc4s3)ccc2C)c1`, the cytotoxicity is -4.1%. In the case of `COc1ccc(CC(=O)Nc2ccc(-c3noc(-c4cccc(OC)c4)n3)cc2)cc1` it was 1%; in that of `COc1ccc2c(c1)Sc1ccccc1N2CCN(C)C`, 12.2%; in that of `CCCCCn1c(SCCN2CCOCC2)nc2c1c(=O)[nH]c(=O)n2C`, 5.5%.

Regarding `CCOC(=O)N1CCC(NCCNC(=O)c2cccs2)CC1`, the cytotoxicity is -6.4%.

Regarding `COc1ccccc1-c1nc(-c2cccc(C)c2)no1`, the cytotoxicity was 9.9%. In the case of `COC(=O)c1ccc(CSc2nnc(Nc3ccccc3OC)s2)o1` it was 43.6%; in that of `CCOc1ccccc1Oc1cn[nH]c1-c1ccc(OC)cc1O`, 51.7% (active).

With `CC1=C(C)SC(=C(C#N)c2nnc(N3CCOCC3)n2-c2ccccc2)S1`, the cytotoxicity was 23.4%. Then `COc1ccc(S(=O)(=O)N(CC(N)=O)C2CCCCC2)cc1Cl`, with -13.6%. Then `C/C=C(/C(=C/C)c1ccc(O)cc1)c1ccc(O)cc1`, with 106% (active). Then `COc1cc(C(=O)Nc2ccc(NC(=O)c3ccco3)nc2)cc(OC)c1OC`, with -2.5%. With `Cc1nc2oc3c(NCC4CCCO4)ncnc3c2c2c1COC(C)(C)C2` (configuration not stated), the cytotoxicity was -3.9%. Then `COc1ccc(NC(=O)c2ccc(Cl)c(S(=O)(=O)N3CCc4ccccc4C3)c2)cn1`, with 86.5% (active). In the case of `CC(C)c1ccc(O)c(N)c1` it was 6.8%; in that of `CCCCc1cc(=O)oc2cc(C)c(CN3CCCC3)c(O)c12`, -12.4%. As for `O=C1C(c2ccncc2)=C(O)c2ccccc21`, the cytotoxicity is -1.4%. In the case of `O=C(c1ccco1)N1CCN(c2ncnc3c2cnn3-c2ccccc2)CC1` it was -6.3%.

As to `COc1ccc(C(c2nnnn2CCc2ccccc2)N2CCN(C3CCCC3)CC2)cc1` (configuration not stated), the cytotoxicity is -6.9%. Then `COc1ccc(C(O)CNc2ccc(C)cc2)cc1` (configuration not stated), with -2.1%; and `O=C1c2ccccc2C(O)N1Cc1ccco1` (configuration not stated), with -6.1%; and `CCn1c(SCC(=O)Nc2ccc3c(c2)c2ccccc2n3CC)nnc1-c1ccco1`, with 49%. `CCOC(=O)N1CCN(C/C(C)=C/c2ccccc2)CC1`: the cytotoxicity was -6%. For `CCC(=O)N1CCc2cc(Br)cc(S(=O)(=O)N3CCCCCC3)c21`, the cytotoxicity was -12.2%. Then `Nc1ccc(-c2cc(N)n(-c3ccccc3)n2)cc1`, with 14.8%. Then `COc1cccc(CNC(=O)c2nnn(CC(=O)Nc3ccc(C)c(C)c3)c2N)c1`, with 0.7%. Then `COc1ccc(/C=N/n2cnnc2SCCO)cc1OC`, with -14.1%; and `O=C(c1ccco1)N1CCN(c2c(-c3ccccc3)c3cc(Cl)ccc3[nH]c2=O)CC1`, with 83.6% (active); and `O=c1cc(CN2CCN(c3ccc(F)cc3)CC2)nc2sccn12`, with -3.4%.

On to `Cc1ccccc1-c1nnc2s/c(=C\c3ccc(N(C)C)cc3)c(=O)n12`, for which the cytotoxicity is 2.2%.

On to `COc1ccc(-c2noc(C)c2-c2ccc3ccccc3n2)c(O)c1`, for which the cytotoxicity is 48.2%. For the molecule `CCOCCCNC(=O)C(c1ccc(OC)cc1)N(Cc1ccc2c(c1)OCO2)C(=O)CNC(C)=O` (configuration not stated), the cytotoxicity was -6.5%. Regarding `COc1cccc(OCc2nnc(SCC(=O)OC3CCCCC3)n2C)c1`, the cytotoxicity was -7.5%.

Take `Cc1cccc(C#N)c1NC1=CC(=O)CC(C)(C)C1`: the cytotoxicity was -3.4%. Then `CCc1ccc(C2CC(=O)N3CN(c4ccccc4)CSC3=C2C#N)cc1` (configuration not stated), with -1.3%; and `Cc1ccc(CC2(O)CC(C)N(C)CC2C)c(C)c1` (configuration not stated), with 0.1%.

On to `c1ccc(COc2ccc(OCCCn3cncn3)cc2)cc1`, for which the cytotoxicity was -20.8%.

Consider `Cc1ccc2[nH]c(=O)c(CN(Cc3ccccc3)Cc3nnnn3C3CCCC3)cc2c1`, for which the cytotoxicity was 39.3%. For the molecule `COc1ccccc1NC(=O)c1ccc(-c2ccccc2F)o1`, the cytotoxicity is -0.2%.

Consider `COc1ccc(-n2ncc3c(N4CCN(c5cc(C)ccc5C)CC4)ncnc32)cc1`, for which the cytotoxicity was 1.5%. As to `O=C1c2oc3ccc(F)cc3c(=O)c2C(c2ccccc2)N1CC1CCCO1` (configuration not stated), the cytotoxicity was -14.4%. Then `Cc1cc(Cl)ccc1OCC(=O)N1CC(C)CC(C)C1` (configuration not stated), with -10.4%; and `O=C(Cc1ccc2c(c1)OCCO2)c1c(O)cc(O)cc1O`, with 60.9% (active); and `COc1ccc(OC)c(NC(=O)CN(c2ccc(C)cc2)S(=O)(=O)c2c(C)noc2C)c1`, with 4.3%. In the case of `N#Cc1c(NCCO)nc(NCc2ccccc2)c2c1CCN(Cc1ccccc1)C2`, the cytotoxicity was 34.2%. As for `CC(=O)c1c(C)nc(-c2ccc3c(c2)OCO3)n1O`, the cytotoxicity was -6.2%.

As to `Cc1cccc2sc(NC(=O)CN(C)S(=O)(=O)c3cccs3)nc12`, the cytotoxicity is 14.9%.
